Here are results for 29 compounds from PubChem BioAssay (NCATS).

Inconclusive results are not listed. The source made the active and inactive calls. Unless noted, calls follow the shape of the dose curve; as a rule, active = well fitted curve in the direction sought with a large enough effect; inconclusive = small, poorly fitted or top-dose-only effect, or another doubt; inactive = no such curve, though single readings can be large; an effect the other way counts as inactive or inconclusive.

Assay [1] in a line: qHTS Assay for Identifying Gametocytocidal Compounds (AID 743244).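 Also: % is scaled to controls: 0 for no effect and ±100 for the full control effect; actives lower the fluorescent signal which means gametocytes are killed.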 As to conditions: P. falciparum 3D7 stage III-V gametocytes, alamarBlue, 72 h; max response: stronger effect = lower value. In outline:
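P. falciparum 3D7 stage III–V gametocytes (20,000 cells/well) were exposed to compounds for 72 h at 37 °C, 5% CO2. AlamarBlue was then added for 24 h; decreased resorufin fluorescence (Ex 525/Em 598 nm) indicated loss of viability.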
On the technique in general: Quantitative high-throughput screening tests each substance at several concentrations.

Assay [2] can be described thus: qHTS assay for measurement of the activity of small molecule inhibitors on Zika virus induced Caspase-3 activity in human iPSC derived neural progenitor cells (hNPCs) (AID 1224857). Also: % of control where 0% means no effect; nearly all actives have a fitted effect of over 65% in size. In outline:
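hNPCs seeded 350 cells/well, cultured 16–20 h; compounds added 1 h before ZIKV (2 FFU/cell), 37 C 6 h. Caspase-Glo 3/7 luminescence after 30 min RT; % inhibition from induction scaled to uninfected (0%) and infected (100%) wells.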

Assay [3] in a line: qHTS assay for measurement of the activity of small molecule inhibitors on Zika virus induced Caspase-3 activity in human astrocytoma cells (AID 1224859).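 Also: plate controls were ZIKV-infected untreated cells for no effect and uninfected cells for full effect.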 In outline:
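Luminescence read-out (Caspase-Glo 3/7, 30 min RT) of caspase activity in SNB-19 cells infected 6 h with ZIKV, 2 FFU/cell, after 1 h compound pretreatment; % inhibition from induction normalised to uninfected (0%) and infected (100%) wells.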

Assay [4] in a line: qHTS assay to identify small molecule inhibitors of chordoma cells - UCH-1 (AID 1259355). Also: % is scaled to controls: 0 for no effect and ±100 for the full control effect; nearly all actives have a fitted effect of over 55% in size. In outline:
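Cells (800/well) were seeded and left overnight at 37 C, 5% CO2, then treated with drugs at 15 concentrations plus a combination mix of auranofin, camptothecin, doxorubicin, rubitecan and topotecan. Viability after 48hr was read by CellTiter-Glo luminescence.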

The nature of assay [5]: qHTS assay to identify small molecule inhibitors of chordoma cells - UCH-2 (AID 1259356). Also: % is scaled to controls: 0 for no effect and ±100 for the full control effect.
A short description of assay [6]: qHTS assay for small molecule agonists of the antioxidant response element (ARE) signaling pathway measured by Nrf2-dependant transcriptional activity (AID 720636; active = well fitted curve in the direction sought with a large enough effect in the repeat runs; an effect the other way counts as inactive or inconclusive; also: % of control where 0% means no effect). Put shortly: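 Quantitative HTS format in HepG2 cells stably expressing an ARE-luciferase reporter; 16 hr compound treatment at 37 C, luciferase signal detected with ONE-Glo.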
Assay [7] can be described thus: qHTS assay for small molecule antagonists of the retinoid-related orphan receptor gamma (ROR-gamma) signaling pathway - cell viability counter screen (AID 720652; active = well fitted curve in the direction sought with a large enough effect in the repeat runs; an effect the other way counts as inactive or inconclusive;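 also: CHO reporter cells with doxycycline-induced ROR-gamma expression; compound exposure lasted 16 hr before ATP read; % is scaled to controls: 0 for no effect and ±100 for the full control effect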). In outline:
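Counter screen in CHO cells carrying TET-inducible ROR-gamma and an ROR response element-luciferase reporter; cells plated 5 hr, compound pinned, doxycycline added, then 16 hr at 37 C. Viability read as intracellular ATP by CellTiter-Glo luminescence.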

Assay [8] is described as follows: qHTS assay for small molecule agonists of the antioxidant response element (ARE) signaling pathway measured by Nrf2-dependant transcriptional activity - cell viability counter screen (AID 720653; active = well fitted curve in the direction sought with a large enough effect in the repeat runs; an effect the other way counts as inactive or inconclusive; also: % is scaled to controls: 0 for no effect and ±100 for the full control effect). Particulars: ARE-bla HepG2 viability, CellTiter-Glo ATP luminescence, 16 h; stronger effect = lower value. Put shortly:
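ARE-bla HepG2 cells treated with compounds for 16 h at 37C; this counter screen measures viability as intracellular ATP by CellTiter-Glo luminescence after 30 min at room temperature.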

A short description of assay [9]: qHTS assay for cell viability of HEK293 cells (AID 743288). Also: % is scaled to controls: 0 for no effect and ±100 for the full control effect; nearly all actives have a fitted effect of over 50% in size. Particulars: ATP luminescence (CellTiter-Glo), 18 h, stronger effect = lower value. Put shortly: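 Luminescent ATP quantitation served as the viability read-out. Cells (parental HEK293, 2,000/well) received compounds after at least 5 h at 37 C and were exposed for 18 h before a 30 min room-temperature reagent step.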

Assay [10] is described as follows: qHTS assay for cell viability of the p53RE-bla HCT-116 cell line (AID 743292). Also: % is scaled to controls: 0 for no effect and ±100 for the full control effect; nearly all actives have a fitted effect of over 55% in size. In outline:
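Viability of compound-treated p53RE-bla HCT-116 cells is taken from ATP-dependent luciferase luminescence. Treatment lasts 16 h at 37 C after a 5 h settling period; detection follows 30 min at room temperature.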

A short description of assay [11]: qHTS profiling for inhibitors of Plasmodium falciparum (3D7) proliferation (AID 743322; call rule not given here;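 also: infected erythrocytes exposed to compound for 72 h before lysis; 100% = DMSO vehicle wells and 0% = 0.29 µM artemisinin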). As to conditions: P. falciparum 3D7 proliferation; at 28.7 µM (top of the series). In outline:
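Erythrocytes infected with P. falciparum (0.3% parasitemia, 2.5% hematocrit) incubated with compounds 72 h at 37 C, 5% CO2. Lysis with saponin/Triton buffer containing SYBR Green I, overnight at room temperature in the dark; DNA fluorescence (485/535 nm) normalised to 0.29 uM artemisinin and DMSO.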

The nature of assay [12]: qHTS profiling for inhibitors of Plasmodium falciparum (DD2) proliferation (AID 743323; call rule not given here). As to conditions: lower = more inhibition; at 28.7 µM (top of the series). In outline: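 Parasite DNA quantified by SYBR Green fluorescence (ex 485, em 535 nm) after saponin/Triton lysis and overnight dark incubation. Cultures: 0.3% parasitemia, 2.5% hematocrit, 72 h, 37 C; data scaled between DMSO and 0.29 uM artemisinin.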

Assay [13] in a line: qHTS profiling for inhibitors of Plasmodium falciparum (HB3) proliferation (AID 743324).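 Also: 100% = DMSO vehicle wells and 0% = artemisinin-treated control wells.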 As to conditions: Plasmodium falciparum HB3 blood-stage proliferation; at 28.7 µM (top of the series). In outline: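 P. falciparum HB3 grown in erythrocytes (0.3% parasitemia, 2.5% hematocrit final) with compound for 72 h at 37 C, 5% CO2. Parasite DNA detected by SYBR Green after saponin/triton lysis overnight; normalized to 0.29 uM artemisinin and DMSO.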

Consider `CN(C(=O)c1c(O)c2ccccc2n(C)c1=O)c1ccccc1`, for which the max response in assay [1] was -2.29% (inactive). Besides, the compound was called inactive in assay [2], in assay [3], in [4] and in [5].

As to `O=C(O)c1cc(=O)c2ccccc2o1`, the max response in [1] is 42.7% (inactive). In addition, the call in assay [2], in assay [3], in assay [4] and in assay [5] was inactive.

Take `CCN1CC(CCN2CCOCC2)C(c2ccccc2)(c2ccccc2)C1=O` (stereo not given): the max response in assay [1] is 3.23% (inactive). Also, the compound was called inactive in assay [2], in assay [3], in [4] and in assay [5].

For `CC(=O)Nc1ccc(OCCOCCOc2ccc(NC(C)=O)cc2)cc1`, the max response in [1] is 1.8% (inactive). The result in [2], in assay [3], in [4] and in assay [5] was inactive.

Regarding `O=C(O)[C@@H]1[C@H]2C[C@H]3c4[nH]c5ccccc5c4CCN3C[C@@H]2CC[C@@H]1O`, in assay [1], the max response is -6.8% (inactive). Further, the compound was classed as inactive in assay [2], in assay [3], in assay [4] and in [5].

On to `Cc1cccc(C)c1NC(=O)CC12CCCN1CCC2`, for which the max response in assay [1] is 0.37% (inactive). The compound was called inactive in assay [2], in assay [3], in assay [4] and in [5].

As to `C/C(=C(\CCO)SS/C(CCO)=C(\C)N(C=O)Cc1cnc(C)nc1N)N(C=O)Cc1cnc(C)nc1N`, the max response in [1] is -3.83% (inactive). For the same compound, the compound was classed as inactive in assay [2], in [3], in assay [4] and in assay [5].

For the compound `CC(C)=CCC[C@@](C)(O)[C@H]1CC=C(C)CC1`, the max response in [1] was 10.2% (inactive). Also, the result in assay [2], in assay [3], in assay [4] and in assay [5] was inactive.

Take `O=C(NCCCN1CCOCC1)c1ccc(Cl)cc1`: in assay [1], the max response was -7.89% (inactive). The outcome in [2], in assay [3], in [4] and in assay [5] was inactive.

Turning to `Cc1cc(=O)[nH]c(=S)[nH]1`, the call in assay [6], in assay [7], in assay [10], in assay [2], in [3] and in assay [4] was inactive. Moreover, the result in assay [5] was inactive. Moreover, the results for the max response in assay [8], in [1] and in assay [9] were 1.24% (inactive), 4.75% (inactive) and -3.4% (inactive), respectively.

`CCOc1ccccc1O[C@H](c1ccccc1)[C@H]1CNCCO1` registered a remaining parasite growth % (stronger effect = lower value) in assay [11] of 89.6%. Further, in [12], the activity, percent of control is 63.9%. In addition, in assay [13], the remaining proliferation (% of control), lower = more inhibition was 47.7%. Moreover, the outcome in [2], in [3], in [4] and in [5] was inactive.

As for `COC(=O)c1ccccc1C(=O)c1ccc(OCCN2CCCCC2)cc1`, the max response in [1] is -9.15% (inactive). Besides, the outcome in assay [2], in assay [3], in assay [4] and in [5] was inactive.

Consider `O=C1c2cccc(O)c2C(=O)c2c(O)cccc21`, for which the result in [7], in [10], in assay [2], in assay [3], in [4] and in [5] was inactive. Further, the max response is 2.37% (inactive) in assay [1] and -10.2% (inactive) in assay [9].

For `O=c1[nH]c(=O)n([C@H]2C[C@H](O)[C@@H](CO)O2)cc1I`, the max response in assay [1] was 3.28% (inactive). In addition, the result in assay [2], in assay [3], in assay [4] and in assay [5] was inactive.

With `Cc1cccc(Nc2ccccc2C(=O)O)c1C`, the call in assay [6], in [10], in [2], in assay [3], in assay [4] and in assay [5] was inactive. In addition, the results for the max response in [8], in assay [1] and in [9] were -4.01% (inactive), 4.7% (inactive) and 2.21% (inactive), respectively.

As for `O=C(O)Cc1ccc(CCNS(=O)(=O)c2ccc(Cl)cc2)cc1`, the max response in assay [1] was 23.5% (inactive). Besides, the compound was classed as inactive in [2], in [3], in assay [4] and in [5].

On to `Cc1ncc(CO)c(CN)c1O`, for which the max response in [1] was 6.59% (inactive). The outcome in [2], in [3], in assay [4] and in [5] was inactive.

As to `Cc1ccc(S(=O)(=O)NC(=O)NC2CCCCC2)cc1`, the max response in assay [1] was 0.0407% (inactive). Moreover, the result in assay [2], in assay [3], in assay [4] and in [5] was inactive.

`COC(=O)c1ccc(O)cc1`: the values for the max response in [8], in assay [1] and in assay [9] were -3.37% (inactive), -9.3% (inactive) and 1.25% (inactive), respectively. Also, the compound was classed as inactive in assay [10], in [2], in assay [3], in [4] and in assay [5].

`CCN[C@H]1CN(CCCOC)S(=O)(=O)c2sc(S(N)(=O)=O)cc21`: the max response in assay [1] was 21.3% (inactive). Moreover, the compound was classed as inactive in assay [2], in [3], in assay [4] and in assay [5].

Consider `Cc1onc(-c2ccccc2)c1-c1ccc(S(N)(=O)=O)cc1`, for which the max response in [1] was 7.78% (inactive). Moreover, the result in [2], in [3], in assay [4] and in assay [5] was inactive.

As for `CC(=O)N[C@@H](Cc1ccc(O)cc1)C(=O)O`, the max response in assay [1] was -6.61% (inactive). The compound was called inactive in [2], in assay [3], in assay [4] and in assay [5].

As for `CC[N+](CC)(CC(=O)Nc1c(C)cccc1C)Cc1ccccc1`, the compound was called inactive in [6], in [10], in [2], in [3], in assay [4] and in assay [5]. The max response in assay [8] is -0.181% (inactive); in [9], -11.2% (inactive).

With `OCc1ccc(Cl)cc1Cl`, in [1], the max response is -2.07% (inactive). In addition, the compound was called inactive in assay [2], in [3], in assay [4] and in [5].

For `Nc1ccc(C(=O)Oc2ccccc2)c(O)c1`, in assay [1], the max response was -7.01% (inactive). Moreover, the call in assay [2], in assay [3], in [4] and in [5] was inactive.

On to `CC(=O)Nc1ccccc1`, for which the compound was called inactive in [6], in assay [7], in assay [10], in assay [2], in [3] and in assay [4]. Also, in assay [5], the call was inactive. Besides, the max response in assay [8] is -3.41% (inactive); in assay [1] it was 9.51% (inactive); in assay [9], -0.588% (inactive).

Consider `CC1(C)[C@@H](OC(=O)CCC(=O)O)CC[C@]2(C)[C@H]3C(=O)C=C4[C@@H]5C[C@@](C)(C(=O)O)CC[C@]5(C)CC[C@@]4(C)[C@]3(C)CC[C@@H]12`, for which, in [1], the max response was -6.25% (inactive). The outcome in [2], in [3], in [4] and in [5] was inactive.

In the case of `CC[C@]12CCCN3CCc4c(n(c5ccccc45)[C@@](O)(C(=O)OC)C1)[C@@H]32`, in assay [1], the max response is 13.2% (inactive). The call in assay [2], in assay [3], in assay [4] and in [5] was inactive.

Regarding `CC1CCc2cc(F)cc3c(=O)c(C(=O)O)cn1c23` (stereo not given), in assay [1], the max response is -10.9% (inactive). For the same compound, the call in assay [2], in [3], in [4] and in assay [5] was inactive.
